Reference: ChEMBL document CHEMBL1157539, “Thousands of chemical starting points for antimalarial lead identification” (Nature, 2010)

Experiments:
Type in all cases: functional
[1] = tested on: Plasmodium falciparum; test: GSK_TCMDC: Inhibition of Plasmodium falciparum 3D7 in whole red blood cells, using parasite LDH activity as an index of growth. Test compounds present at 2uM
[2] = tested on: Plasmodium falciparum; test: GSK_TCMDC: Inhibition of Plasmodium falciparum Dd2 in whole red blood cells, using parasite LDH activity as an index of growth. Test compounds present at 2uM
[3] = tested on: HepG2; test: GSK_TCMDC: Percent inhibition of human HepG2 cell line. Test compounds present at 10uM.

NC1=NC(c2ccccc2)(c2ccccc2)C(=O)N1C1CCCCC1.O=CO
Inhibition [1]: 100% | Inhibition [2]: 87% | Inhibition [3]: 13%

COc1cccc(C2CCN(CCN3CCC(CNC(=O)c4ccc(-c5ccc(C(F)(F)F)cc5)cc4)CC3)CC2)c1
Inhibition [1]: 100% | Inhibition [2]: 42% | Inhibition [3]: 41%

COc1ccc(CNCc2ccc(-c3ccc(-c4nc5cc(F)ccc5[nH]4)cc3)cc2)cc1.O=C(O)C(F)(F)F
Inhibition [1]: 99% | Inhibition [2]: 83% | Inhibition [3]: 70%

CCCCNCc1ccc(-c2nc(CN(CCCn3ccnc3)C(=O)C3COc4ccccc4O3)cs2)cc1.O=C(O)C(F)(F)F (stereo not drawn)
Inhibition [1]: 93% | Inhibition [2]: 8% | Inhibition [3]: 6%

O=C(O)C(F)(F)F.O=c1cc(NCCCNCc2cn(S(=O)(=O)c3ccccc3)c3ccccc23)[nH]c2ccccc12
Inhibition [1]: 91% | Inhibition [2]: 29% | Inhibition [3]: 17%

N[C@@H](COc1cccc2c(-c3ccncc3)c(-c3cccc(NC(=O)Nc4ccccc4)c3)nn12)c1ccccc1
Inhibition [1]: 100% | Inhibition [2]: 71% | Inhibition [3]: 9%

COc1ccc(OCCCN2CCN(CC(c3ccc(F)cc3)N3CCN(C(C)C)CC3)CC2)c2ccccc12.O=C(O)C(F)(F)F (stereo not drawn)
Inhibition [1]: 100% | Inhibition [2]: 32% | Inhibition [3]: 30%

CCOc1ccc(-c2nonc2NC(=O)c2ccccc2Cl)cc1OCC
Inhibition [1]: 100% | Inhibition [2]: 100% | Inhibition [3]: 3%

COc1ccc(CN2CCC(CNCCc3c(Cl)cccc3Cl)CC2)cc1.O=C(O)C(F)(F)F
Inhibition [1]: 98% | Inhibition [2]: 69% | Inhibition [3]: 45%

Br.CC1(C)NC(N)=NC(=N)N1OCCCSc1ccccc1
Inhibition [1]: 93% | Inhibition [2]: 94% | Inhibition [3]: 69%

Cc1cc2[nH]c(-c3ccc(C(=O)NCCCN4CCN(c5cccc(Cl)c5)CC4)cc3F)nc2cc1Cl
Inhibition [1]: 99% | Inhibition [2]: 79% | Inhibition [3]: 0%

COc1ccc(CCN(Cc2cccs2)C(=O)c2cc3sccc3n2C)cc1OC
Inhibition [1]: 94% | Inhibition [2]: 97% | Inhibition [3]: 0%

COc1cccc(C(=O)Nc2nonc2-c2ccc(OC)c(OC)c2)c1
Inhibition [1]: 97% | Inhibition [2]: 50% | Inhibition [3]: 7%

CCC(CC)(Cc1ccccc1)NC(=O)[C@H](CC(C)C)Nc1ccc(C#N)c2ccccc12.O=C(O)C(F)(F)F
Inhibition [1]: 90% | Inhibition [2]: 73% | Inhibition [3]: 57%

CCn1cc(CN2CCCC(C(=O)Nc3ccc(-c4nc5ccccc5[nH]4)cc3)C2)c(C)n1 (stereo not drawn)
Inhibition [1]: 100% | Inhibition [2]: 28% | Inhibition [3]: 22%

COc1ccc2ncc(F)c(NC(=O)C3CCC(NCc4cc5c(F)cccc5[nH]4)CC3)c2n1.Cl (stereo not drawn)
Inhibition [1]: 91% | Inhibition [2]: 29% | Inhibition [3]: 39%

CCOc1cc(C(=O)NCc2cccc(C(F)(F)F)c2)ccc1-c1nc2cc(Cl)ccc2[nH]1
Inhibition [1]: 88% | Inhibition [2]: 31% | Inhibition [3]: 7%

Cn1nccc1C(=O)NCCNCc1cccc(-c2cccc(-c3nc4cc(F)ccc4[nH]3)c2)c1.O=C(O)C(F)(F)F
Inhibition [1]: 100% | Inhibition [2]: 7% | Inhibition [3]: 38%

O=C(NC1CC1)c1ccc(N2CCCCN2CCc2ccccc2)c(C(F)(F)F)c1.O=C(O)C(F)(F)F
Inhibition [1]: 98% | Inhibition [2]: 84% | Inhibition [3]: 0%

NC1CCN(Cc2cccc(-c3ccc(-c4nc5ccccc5[nH]4)s3)c2)C1.O=C(O)C(F)(F)F (stereo not drawn)
Inhibition [1]: 100% | Inhibition [2]: 62% | Inhibition [3]: 36%

CCCN(c1ccc(C(F)(F)F)cc1[N+](=O)[O-])S(=O)(=O)C(c1ccccc1)c1ccc(C(F)(F)F)cc1[N+](=O)[O-] (stereo not drawn)
Inhibition [1]: 94% | Inhibition [2]: 49% | Inhibition [3]: 0%

Cl.Clc1ccc(OCc2ccccc2)c(Cc2ccc(-c3nc4cnccc4[nH]3)o2)c1
Inhibition [1]: 99% | Inhibition [2]: 6% | Inhibition [3]: 2%

CC(C)C[C@H](NC(=O)[C@H](Cc1ccccc1)N(C[C@H](Cc1ccccc1)NC(=O)OC(C)(C)C)C(=O)C(F)(F)F)C(=O)NC1CCN(Cc2ccccc2)CC1
Inhibition [1]: 92% | Inhibition [2]: 82% | Inhibition [3]: 13%

Cc1onc(-c2ccccc2Cl)c1C(=O)Nc1cc(Cl)c(Cl)cc1Cl
Inhibition [1]: 90% | Inhibition [2]: 57% | Inhibition [3]: 3%

COc1ccc(C(=O)NC(Nc2ccc([N+](=O)[O-])cc2)C(Cl)(Cl)Cl)cc1 (stereo not drawn)
Inhibition [1]: 95% | Inhibition [2]: 83% | Inhibition [3]: 15%

CCN1CCC(N(Cc2ccc(-c3ccc(C(F)(F)F)cc3)cc2)C(=O)Cn2c(CCc3cccc(F)c3F)cc(=O)c3c2CCCC3)CC1.O=C(O)C(O)C(O)C(=O)O
Inhibition [1]: 100% | Inhibition [2]: 96% | Inhibition [3]: 55%
